Nine compounds from PubChem BioAssay (NCI) can be followed below.

Compounds without any hit were thinned out: in the full panel of roughly 83,000, 20% have a hit.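 Cell lines were cultured in 96-well plates, exposed to a single compound concentration, and assessed for percent growth 48 hours later.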 A number with no mark means an inactive call. The source made the active and inactive calls. The calls were made as follows: active = growth percent below 10; inactive = the rest.

Test systems include SR leukemia; RPMI-8226 leukemia; OVCAR-8 ovarian; OVCAR-5 ovarian; OVCAR-4 ovarian; SK-OV-3 ovarian; IGROV1 ovarian; OVCAR-3 ovarian; HS 578T breast; NCI/ADR-RES ovarian; T-47D breast; BT-549 breast; MDA-MB-435 melanoma; SW-620 colon; MCF7 breast; HCT-116 colon; HCC-2998 colon; KM12 colon.
Holding throughout (assay): NCI-60 one-dose screen, 48 h (100 = growth as untreated, 0 = no growth, -100 = all killed)
What all share (settings): 10 µM

As to `COc1cc(-c2nc3ccc(C)cc3[nH]2)ccc1OCC(=O)N=Nc1c(O)[nH]c2ccccc12`, the growth in the assay with SR leukemia is -36.7% (active); in the assay with RPMI-8226 leukemia, -54% (active); with OVCAR-8 ovarian, -72.8% (active); in the assay with OVCAR-5 ovarian, -32.4% (active); with OVCAR-4 ovarian it was -82.2% (active); with SK-OV-3 ovarian, -3.57% (active). Moreover, the growth in the assay with IGROV1 ovarian was -27.4% (active); in the assay with OVCAR-3 ovarian, -94.5% (active); in the assay with HS 578T breast, -46.8% (active); in the assay with NCI/ADR-RES ovarian, 87.5%; with T-47D breast it was -61.2% (active); in the assay with BT-549 breast, 18.9%. Besides, the growth in the assay on MDA-MB-435 melanoma was -52.6% (active); in the assay on SW-620 colon it was -62.9% (active); with MCF7 breast, -73.4% (active); with HCT-116 colon, -82.7% (active); in the assay on HCC-2998 colon it was -91.2% (active); in the assay with KM12 colon, -79.4% (active).

For `O=C(Nc1cccc(Cl)c1)Nc1cc2ncncc2cc1OCc1cccc(F)c1`, the growth is -1.31% (active) with SR leukemia; -0.539% (active) in the assay on RPMI-8226 leukemia; 3.52% (active) with OVCAR-8 ovarian; 29.6% in the assay with OVCAR-5 ovarian; 22.4% in the assay with OVCAR-4 ovarian; 28.1% in the assay with SK-OV-3 ovarian. For the same compound, the growth with IGROV1 ovarian is 19%; with OVCAR-3 ovarian it was 12.6%; in the assay with HS 578T breast, 45.9%; with NCI/ADR-RES ovarian it was 13.6%; in the assay on T-47D breast it was -5.19% (active); with BT-549 breast it was 44.8%. Moreover, the growth in the assay with MDA-MB-435 melanoma was 0.458% (active); in the assay with SW-620 colon, 23.9%; in the assay with MCF7 breast, 6.04% (active); with HCT-116 colon, 8.63% (active); with KM12 colon, 9.08% (active).

For the compound `COc1cc(C2CC(=O)Nc3c2c(C)nn3-c2nc3ccccc3[nH]2)cc(OC)c1O` (configuration not stated), the growth in the assay with SR leukemia was 9.39% (active); in the assay with RPMI-8226 leukemia it was 83.5%; in the assay with OVCAR-8 ovarian it was 19.9%; in the assay on OVCAR-5 ovarian, 112%; in the assay on OVCAR-4 ovarian, 63.8%; with SK-OV-3 ovarian, 2.53% (active). For the same compound, the growth in the assay with IGROV1 ovarian is 28.2%; in the assay with OVCAR-3 ovarian it was 20.9%; with HS 578T breast it was 8.42% (active); in the assay with NCI/ADR-RES ovarian it was 80.6%; in the assay with T-47D breast, 83.5%; in the assay on BT-549 breast, 46.2%. Moreover, the growth was 23% with MDA-MB-435 melanoma; 45.7% with SW-620 colon; 56.9% in the assay on MCF7 breast; 68.4% in the assay on HCT-116 colon; 45.7% with KM12 colon.

Turning to `NC1CCC(Nc2nc(NCc3cc(Cl)ccc3O)c3ncn(C4CCCC4)c3n2)CC1` (configuration not stated), the growth with SR leukemia is -15.9% (active); in the assay with RPMI-8226 leukemia it was -25.1% (active); in the assay on OVCAR-8 ovarian it was 8.24% (active); with OVCAR-5 ovarian, 17.3%; in the assay with OVCAR-4 ovarian, -6.96% (active); with SK-OV-3 ovarian it was 2.6% (active). Also, the growth in the assay with IGROV1 ovarian was 1.62% (active); in the assay on OVCAR-3 ovarian, -20.2% (active); in the assay on HS 578T breast, -1.92% (active); in the assay with NCI/ADR-RES ovarian, 26.3%; in the assay with T-47D breast, -28% (active); with BT-549 breast, -21.2% (active). Moreover, the growth in the assay with MDA-MB-435 melanoma is -43.9% (active); in the assay on SW-620 colon, 3.11% (active); in the assay with MCF7 breast, -58.9% (active); in the assay with HCT-116 colon, -17.6% (active); in the assay with HCC-2998 colon it was -39.5% (active); with KM12 colon, 1.98% (active).

`COc1ccc(C2C=C(c3ccc(Cl)c(Cl)c3)N=C3SC(C)=CN32)cc1` (configuration not stated): the growth is 9.84% (active) in the assay with SR leukemia; 18% with RPMI-8226 leukemia; 94% in the assay with OVCAR-8 ovarian; 102% with OVCAR-5 ovarian; 91.3% with OVCAR-4 ovarian; 109% with SK-OV-3 ovarian. Further, the growth is 86.8% with IGROV1 ovarian; 95.5% with OVCAR-3 ovarian; 105% with HS 578T breast; 107% in the assay on NCI/ADR-RES ovarian; 68.3% in the assay on T-47D breast; 89.9% in the assay with BT-549 breast. Besides, the growth in the assay with MDA-MB-435 melanoma is 90.6%; with SW-620 colon it was 91.4%; with MCF7 breast, 47.1%; in the assay on HCT-116 colon, 14.4%; in the assay with HCC-2998 colon, 108%; with KM12 colon it was 81.6%.

Consider `COc1ccc(-c2oncc2-c2cc(OC)c3c(c2)OCO3)cc1`, for which the growth was 7.62% (active) in the assay on SR leukemia; 23.8% with RPMI-8226 leukemia; 35.6% in the assay with OVCAR-8 ovarian; 37.9% with OVCAR-5 ovarian; 66.2% in the assay on OVCAR-4 ovarian; 19.7% with SK-OV-3 ovarian. For the same compound, the growth is 53.3% with IGROV1 ovarian; 7.36% (active) in the assay on OVCAR-3 ovarian; 4.09% (active) in the assay on HS 578T breast; 18.5% in the assay on NCI/ADR-RES ovarian; 34.7% in the assay on T-47D breast; 2.88% (active) in the assay on BT-549 breast. The growth was -35.5% (active) in the assay on MDA-MB-435 melanoma; 16.4% with SW-620 colon; 18% in the assay on MCF7 breast; 14.1% with HCT-116 colon; 31.3% in the assay on KM12 colon.

For `Cc1ccc(C)c2c1sc1nc3n[nH]c(N)c3c(=N)n12`, the growth is 97.6% in the assay on SR leukemia; 93.2% in the assay with RPMI-8226 leukemia; 97.9% in the assay with OVCAR-8 ovarian; 106% in the assay on OVCAR-5 ovarian; 101% in the assay on OVCAR-4 ovarian; 127% with SK-OV-3 ovarian. Further, the growth in the assay with IGROV1 ovarian was 127%; in the assay on OVCAR-3 ovarian it was 114%; with HS 578T breast, 107%; in the assay on NCI/ADR-RES ovarian, 110%; in the assay on T-47D breast it was 94.1%; with BT-549 breast it was 114%. The growth in the assay on MDA-MB-435 melanoma is 105%; with SW-620 colon it was 107%; with MCF7 breast it was 103%; in the assay with HCT-116 colon it was 101%; with KM12 colon, 104%.

With `O=c1ccc2nc(-c3ccccc3)nn(-c3ccccc3)c-2c1`, the growth with SR leukemia was -20.2% (active); with RPMI-8226 leukemia, -8.63% (active); in the assay on OVCAR-8 ovarian, -2.36% (active); in the assay with OVCAR-5 ovarian it was 102%; in the assay on OVCAR-4 ovarian it was -40.7% (active); with SK-OV-3 ovarian, 59.1%. In addition, the growth was 2.66% (active) in the assay with IGROV1 ovarian; -98.1% (active) in the assay on OVCAR-3 ovarian; 75.9% with HS 578T breast; 96.2% in the assay with NCI/ADR-RES ovarian; -36.5% (active) in the assay with T-47D breast; 90.2% in the assay on BT-549 breast. Further, the growth with MDA-MB-435 melanoma was 24.7%; in the assay on SW-620 colon it was -80.5% (active); with MCF7 breast it was -66.7% (active); with HCT-116 colon it was -90.7% (active); in the assay on HCC-2998 colon, 100%; in the assay with KM12 colon it was 63.1%.

`CC[C@@]1(C(N)=O)CC2C=CC1C2` (some centres not stated): the growth with SR leukemia was 85.8%; in the assay with RPMI-8226 leukemia, 102%; in the assay on OVCAR-8 ovarian it was 106%; in the assay on OVCAR-5 ovarian, 113%; in the assay with OVCAR-4 ovarian it was 114%; in the assay with SK-OV-3 ovarian, 103%. For the same compound, the growth is 123% in the assay on IGROV1 ovarian; 132% in the assay on OVCAR-3 ovarian; 118% in the assay on HS 578T breast; 113% with NCI/ADR-RES ovarian; 103% with T-47D breast; 104% in the assay on BT-549 breast. Besides, the growth is 106% in the assay on MDA-MB-435 melanoma; 113% in the assay with SW-620 colon; 99.5% in the assay with MCF7 breast; 104% in the assay on HCT-116 colon; 119% with KM12 colon.
